The values that follow come from ChEMBL document CHEMBL1961873, “Compounds: GSK PKIS; Assays: Nanosyn kinase panel” (2012).

In assay [1] the target is Leukocyte tyrosine kinase receptor (Homo sapiens) (UniProt P29376). As to conditions: at 1 µM.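 Further: each value is the mean inhibition of LTK.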
Assay [2] has as its target Tyrosine-protein kinase Lyn (Homo sapiens) (UniProt P07948). The following applies: at 0.1 µM.
For assay [3] the target is unchanged. As to conditions: at 1 µM.
Assay [4] shares this target. As to conditions: at 0.1 µM. The source holds these as a separate data set.
Assay [5] shares this target. As to conditions: at 1 µM. The source holds these as a separate data set.
The target in assay [6] is T1, Tyrosine-protein kinase Mer (Homo sapiens) (UniProt Q12866).
T1 sequence (whole entry): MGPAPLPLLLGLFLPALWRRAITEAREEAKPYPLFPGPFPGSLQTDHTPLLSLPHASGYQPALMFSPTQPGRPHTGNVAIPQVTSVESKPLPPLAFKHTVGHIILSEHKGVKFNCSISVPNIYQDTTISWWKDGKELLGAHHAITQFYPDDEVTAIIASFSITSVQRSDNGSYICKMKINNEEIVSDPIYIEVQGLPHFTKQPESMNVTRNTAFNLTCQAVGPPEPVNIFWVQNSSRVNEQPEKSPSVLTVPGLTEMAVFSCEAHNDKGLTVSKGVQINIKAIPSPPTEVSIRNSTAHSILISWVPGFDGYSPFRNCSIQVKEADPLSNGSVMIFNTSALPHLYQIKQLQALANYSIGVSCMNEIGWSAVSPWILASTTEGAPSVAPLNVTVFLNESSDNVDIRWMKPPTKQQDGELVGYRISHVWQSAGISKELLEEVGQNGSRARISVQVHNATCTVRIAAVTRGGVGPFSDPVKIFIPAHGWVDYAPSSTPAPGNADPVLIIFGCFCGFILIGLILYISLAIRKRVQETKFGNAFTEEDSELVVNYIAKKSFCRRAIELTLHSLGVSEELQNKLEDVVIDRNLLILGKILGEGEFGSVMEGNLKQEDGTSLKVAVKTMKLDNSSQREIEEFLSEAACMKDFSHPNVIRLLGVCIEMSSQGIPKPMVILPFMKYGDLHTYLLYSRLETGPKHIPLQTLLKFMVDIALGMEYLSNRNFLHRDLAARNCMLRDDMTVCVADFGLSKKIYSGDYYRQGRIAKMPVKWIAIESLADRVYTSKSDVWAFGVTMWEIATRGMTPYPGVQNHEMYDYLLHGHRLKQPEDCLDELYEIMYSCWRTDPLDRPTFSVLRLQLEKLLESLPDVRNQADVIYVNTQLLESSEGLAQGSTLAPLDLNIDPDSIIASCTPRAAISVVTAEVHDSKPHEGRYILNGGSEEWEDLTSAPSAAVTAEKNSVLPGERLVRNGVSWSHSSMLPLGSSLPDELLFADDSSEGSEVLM
As to conditions: at 0.1 µM.

Assay [7] addresses T1, Tyrosine-protein kinase Mer (Homo sapiens). As to conditions: at 1 µM.
Assay [8] concerns the target Hepatocyte growth factor receptor (Homo sapiens) (UniProt P08581). As to conditions: at 0.1 µM.
Assay [9] has the same target. As to conditions: at 1 µM.
In assay [10] the target is T2, Muscle, skeletal receptor tyrosine-protein kinase (Homo sapiens) (UniProt O15146).
T2 sequence (whole entry): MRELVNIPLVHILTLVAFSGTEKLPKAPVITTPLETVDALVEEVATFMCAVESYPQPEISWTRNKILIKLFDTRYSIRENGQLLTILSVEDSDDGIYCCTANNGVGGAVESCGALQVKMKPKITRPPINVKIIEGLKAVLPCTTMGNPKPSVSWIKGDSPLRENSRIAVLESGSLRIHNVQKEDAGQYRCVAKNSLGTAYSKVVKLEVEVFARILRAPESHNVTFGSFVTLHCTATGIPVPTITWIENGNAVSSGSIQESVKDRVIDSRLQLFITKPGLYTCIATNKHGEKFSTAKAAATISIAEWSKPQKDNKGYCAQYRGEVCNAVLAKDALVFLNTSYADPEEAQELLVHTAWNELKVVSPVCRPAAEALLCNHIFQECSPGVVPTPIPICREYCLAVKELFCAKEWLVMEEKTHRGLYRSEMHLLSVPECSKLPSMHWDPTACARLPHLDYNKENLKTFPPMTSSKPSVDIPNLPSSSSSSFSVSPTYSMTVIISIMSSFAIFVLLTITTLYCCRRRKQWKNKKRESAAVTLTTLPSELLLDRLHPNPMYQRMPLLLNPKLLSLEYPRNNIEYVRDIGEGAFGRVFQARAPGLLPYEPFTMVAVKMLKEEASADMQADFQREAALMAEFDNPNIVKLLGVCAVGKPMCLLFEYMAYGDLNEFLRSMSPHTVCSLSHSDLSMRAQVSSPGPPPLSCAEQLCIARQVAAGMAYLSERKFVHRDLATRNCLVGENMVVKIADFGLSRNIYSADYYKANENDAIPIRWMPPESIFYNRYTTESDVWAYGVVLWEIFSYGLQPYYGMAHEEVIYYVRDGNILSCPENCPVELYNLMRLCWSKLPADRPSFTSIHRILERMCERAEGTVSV
The following applies: at 0.1 µM.

Assay [11] addresses T2, Muscle, skeletal receptor tyrosine-protein kinase (Homo sapiens). As to conditions: at 1 µM.
The target of assay [12] is Platelet-derived growth factor receptor alpha (Homo sapiens) (UniProt P16234). As to conditions: at 0.1 µM.
Assay [13] has the same target. The following applies: at 1 µM.
The test system of assay [14] is Platelet-derived growth factor receptor alpha (Homo sapiens), P16234 [D842V]. As to conditions: at 0.1 µM.
Chain of Platelet-derived growth factor receptor alpha (Homo sapiens), P16234 [D842V] (P16234 whole entry D842V): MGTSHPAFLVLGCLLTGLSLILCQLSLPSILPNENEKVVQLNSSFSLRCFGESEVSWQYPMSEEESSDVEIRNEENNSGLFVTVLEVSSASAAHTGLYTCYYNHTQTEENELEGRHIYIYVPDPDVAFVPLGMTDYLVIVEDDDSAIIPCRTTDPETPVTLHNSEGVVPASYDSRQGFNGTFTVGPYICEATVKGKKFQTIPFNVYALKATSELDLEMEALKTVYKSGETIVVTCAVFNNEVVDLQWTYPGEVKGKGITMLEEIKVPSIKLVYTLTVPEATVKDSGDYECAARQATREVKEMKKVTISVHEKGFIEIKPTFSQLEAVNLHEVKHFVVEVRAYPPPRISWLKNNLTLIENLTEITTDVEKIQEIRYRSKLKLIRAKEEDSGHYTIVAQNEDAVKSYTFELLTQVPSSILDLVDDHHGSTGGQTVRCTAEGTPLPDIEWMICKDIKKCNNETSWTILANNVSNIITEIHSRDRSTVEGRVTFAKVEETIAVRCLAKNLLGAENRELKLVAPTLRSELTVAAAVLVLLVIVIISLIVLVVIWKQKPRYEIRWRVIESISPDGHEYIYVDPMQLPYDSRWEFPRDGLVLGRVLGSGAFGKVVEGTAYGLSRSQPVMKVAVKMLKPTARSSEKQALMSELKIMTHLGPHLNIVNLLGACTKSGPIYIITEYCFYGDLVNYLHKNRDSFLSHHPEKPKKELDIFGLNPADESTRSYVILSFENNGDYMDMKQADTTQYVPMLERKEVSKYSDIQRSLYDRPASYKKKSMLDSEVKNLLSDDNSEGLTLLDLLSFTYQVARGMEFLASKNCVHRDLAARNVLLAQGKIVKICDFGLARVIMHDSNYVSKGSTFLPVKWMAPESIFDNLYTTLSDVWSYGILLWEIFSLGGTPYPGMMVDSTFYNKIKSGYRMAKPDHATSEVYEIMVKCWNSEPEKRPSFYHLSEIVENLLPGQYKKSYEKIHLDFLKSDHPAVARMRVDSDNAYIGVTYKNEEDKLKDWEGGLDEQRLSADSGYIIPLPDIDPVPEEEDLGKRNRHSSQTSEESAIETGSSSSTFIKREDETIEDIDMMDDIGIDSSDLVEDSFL
Assay [15] has the same test system. As to conditions: at 1 µM.
Assay [16] has as its system Platelet-derived growth factor receptor alpha (Homo sapiens), P16234 [T674I]. As to conditions: at 0.1 µM.
Assay [17] has the same test system. The following applies: at 1 µM.
In assay [18] the test system is Platelet-derived growth factor receptor alpha (Homo sapiens), P16234 [V561D]. As to conditions: at 0.1 µM.
The test system is the same in assay [19]. The following applies: at 1 µM.
Assay [20] concerns the target Platelet-derived growth factor receptor beta (Homo sapiens) (UniProt P09619). As to conditions: at 0.1 µM.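 Further: reported value is the mean percent inhibition of the kinase.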

For orientation: inhibition means the change of the read-out against control, counted positive when it falls.

The structures appear in SMILES notation.

Chain of Platelet-derived growth factor receptor alpha (Homo sapiens), P16234 [T674I] (P16234 whole entry T674I): as the sequence (P16234 whole entry D842V) above, with T674I, V842D counted along it
Chain of Hepatocyte growth factor receptor (Homo sapiens) (P08581 whole entry): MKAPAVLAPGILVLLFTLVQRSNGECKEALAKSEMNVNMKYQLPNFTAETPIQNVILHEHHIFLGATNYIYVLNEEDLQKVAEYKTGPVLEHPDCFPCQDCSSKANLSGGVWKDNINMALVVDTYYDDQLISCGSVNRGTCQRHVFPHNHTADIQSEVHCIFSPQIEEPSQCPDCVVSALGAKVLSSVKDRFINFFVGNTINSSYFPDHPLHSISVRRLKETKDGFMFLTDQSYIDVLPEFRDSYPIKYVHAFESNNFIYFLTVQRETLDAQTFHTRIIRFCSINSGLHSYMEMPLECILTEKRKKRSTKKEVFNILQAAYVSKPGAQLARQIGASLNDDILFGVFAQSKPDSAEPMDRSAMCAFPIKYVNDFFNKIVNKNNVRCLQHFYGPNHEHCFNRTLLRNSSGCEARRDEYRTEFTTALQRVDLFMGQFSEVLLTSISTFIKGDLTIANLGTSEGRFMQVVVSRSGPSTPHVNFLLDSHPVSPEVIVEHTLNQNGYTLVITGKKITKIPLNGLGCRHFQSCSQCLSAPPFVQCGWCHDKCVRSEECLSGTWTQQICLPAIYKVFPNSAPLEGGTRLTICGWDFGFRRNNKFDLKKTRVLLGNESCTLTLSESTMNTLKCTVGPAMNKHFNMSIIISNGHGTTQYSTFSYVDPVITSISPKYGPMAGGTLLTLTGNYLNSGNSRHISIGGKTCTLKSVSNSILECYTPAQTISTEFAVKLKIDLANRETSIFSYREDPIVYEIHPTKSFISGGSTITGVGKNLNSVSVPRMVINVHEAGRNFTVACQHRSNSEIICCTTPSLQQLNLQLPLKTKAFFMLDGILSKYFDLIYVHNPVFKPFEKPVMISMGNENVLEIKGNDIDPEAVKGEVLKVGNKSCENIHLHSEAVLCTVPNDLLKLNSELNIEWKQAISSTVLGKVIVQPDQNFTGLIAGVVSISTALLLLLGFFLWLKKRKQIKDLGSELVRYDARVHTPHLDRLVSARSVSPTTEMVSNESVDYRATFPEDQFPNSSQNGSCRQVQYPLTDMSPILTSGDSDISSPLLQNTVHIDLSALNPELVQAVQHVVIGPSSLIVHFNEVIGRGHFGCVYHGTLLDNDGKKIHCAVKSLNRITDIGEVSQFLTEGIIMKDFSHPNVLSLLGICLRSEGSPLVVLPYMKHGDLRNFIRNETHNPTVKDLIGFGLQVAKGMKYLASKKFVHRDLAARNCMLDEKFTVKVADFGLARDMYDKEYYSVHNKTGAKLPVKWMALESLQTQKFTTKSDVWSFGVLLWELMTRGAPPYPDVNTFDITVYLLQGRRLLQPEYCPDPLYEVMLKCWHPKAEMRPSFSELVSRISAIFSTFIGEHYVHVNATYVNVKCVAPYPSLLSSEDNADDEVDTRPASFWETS
Chain of Tyrosine-protein kinase Lyn (Homo sapiens) (P07948 2-512 limits assumed): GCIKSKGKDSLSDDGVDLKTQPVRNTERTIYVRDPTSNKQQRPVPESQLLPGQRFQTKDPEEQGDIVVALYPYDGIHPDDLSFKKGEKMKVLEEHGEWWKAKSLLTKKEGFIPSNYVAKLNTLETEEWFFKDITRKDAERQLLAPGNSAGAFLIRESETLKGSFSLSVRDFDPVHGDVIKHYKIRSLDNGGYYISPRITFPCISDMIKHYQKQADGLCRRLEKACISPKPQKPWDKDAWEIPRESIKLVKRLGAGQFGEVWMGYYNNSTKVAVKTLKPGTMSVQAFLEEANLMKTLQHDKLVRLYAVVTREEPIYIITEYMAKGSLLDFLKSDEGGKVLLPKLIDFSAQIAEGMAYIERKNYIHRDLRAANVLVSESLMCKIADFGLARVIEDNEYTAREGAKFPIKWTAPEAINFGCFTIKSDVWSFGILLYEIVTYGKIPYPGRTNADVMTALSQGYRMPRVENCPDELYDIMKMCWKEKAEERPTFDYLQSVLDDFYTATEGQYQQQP
Chain of Leukocyte tyrosine kinase receptor (Homo sapiens) (P29376 whole entry): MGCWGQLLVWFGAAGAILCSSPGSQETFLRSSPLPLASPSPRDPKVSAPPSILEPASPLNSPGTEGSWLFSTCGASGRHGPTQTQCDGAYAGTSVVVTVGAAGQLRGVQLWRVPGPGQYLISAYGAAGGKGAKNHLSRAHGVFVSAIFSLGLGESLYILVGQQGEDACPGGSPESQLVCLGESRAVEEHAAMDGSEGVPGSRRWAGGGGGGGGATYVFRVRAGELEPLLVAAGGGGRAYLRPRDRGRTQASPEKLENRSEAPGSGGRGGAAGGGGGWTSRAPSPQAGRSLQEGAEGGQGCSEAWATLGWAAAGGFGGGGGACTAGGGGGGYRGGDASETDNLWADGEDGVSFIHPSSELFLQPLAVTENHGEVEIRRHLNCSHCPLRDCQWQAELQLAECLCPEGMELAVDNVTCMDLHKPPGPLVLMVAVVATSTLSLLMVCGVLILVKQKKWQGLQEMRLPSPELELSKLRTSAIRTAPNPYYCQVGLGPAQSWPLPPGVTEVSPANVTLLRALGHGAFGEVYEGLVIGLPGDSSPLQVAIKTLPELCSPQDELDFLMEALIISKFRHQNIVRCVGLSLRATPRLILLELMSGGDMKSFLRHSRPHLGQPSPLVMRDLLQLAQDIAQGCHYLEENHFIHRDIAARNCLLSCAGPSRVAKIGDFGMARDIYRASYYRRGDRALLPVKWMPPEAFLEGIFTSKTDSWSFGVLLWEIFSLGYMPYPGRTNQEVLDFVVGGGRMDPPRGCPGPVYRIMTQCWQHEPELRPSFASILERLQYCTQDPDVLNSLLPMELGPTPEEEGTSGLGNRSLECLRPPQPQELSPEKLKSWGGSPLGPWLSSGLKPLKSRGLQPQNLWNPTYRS

In the case of `COc1cc(Nc2ncc(-c3ccccc3)o2)cc(OC)c1`, the inhibition in assay [1] is 5.66%; in assay [2], 8.05%; in assay [3], 27.4%; in assay [4] it was 5.81%; in assay [5] it was 22.1%; in assay [6] it was 3.6%. For the same compound, the inhibition was determined as 4.87% in assay [7]; 3.69% in [8]; 5.98% in [9]; 2.95% in assay [10]; 4.72% in assay [11]; 17.5% in assay [12]. The inhibition came to 54.3% in [13]; 4.08% in assay [14]; 12.3% in assay [15]; 19.5% in [16]; 76.4% in assay [17]; 38.5% in assay [18]. The figures for the inhibition in assay [19] and in [20] were 64.3% and 20.5%, respectively.

`O=C(Nc1n[nH]c2nnc(-c3cccnc3)cc12)C1CC1`: the inhibition in assay [1] turned out to be 0.15%; in assay [2], 0.94%; in assay [3], 1.49%; in assay [4], 1.05%; in assay [5], 1.61%; in [6], 1.05%. Also, the inhibition in assay [7] is 1.8%; in [8] it was 3.88%; in [9] it was 0.68%; in assay [10] it was -0.19%; in assay [11] it was -0.99%; in assay [12] it was -0.04%. Besides, the inhibition turned out to be 5.88% in [13]; 2.16% in [14]; 2.26% in assay [15]; 1.36% in [16]; 6.43% in assay [17]; 1.61% in [18]. In addition, the inhibition in [19] was found to be 3.69%; in assay [20] it was 1.07%.

As to `O=C(O[C@H]1CN[C@H](C#Cc2cc3ncnc(Nc4ccc(OCc5cccc(F)c5)c(Cl)c4)c3s2)C1)N1CCOCC1`, the inhibition in assay [1] came out at 5.96%; in [2], 5.44%; in assay [3], 6.48%; in assay [4], 2.24%; in assay [5] it was 4.85%; in assay [6], 2.6%. Moreover, the inhibition came to 5.1% in assay [7]; 4.9% in [8]; 7.49% in assay [9]; 1.77% in [10]; 2.35% in assay [11]; 7.9% in [12]. For the same compound, the inhibition came out at 14.3% in assay [13]; 2.95% in [14]; 4.82% in assay [15]; 8.66% in assay [16]; 9.57% in assay [17]; 8.32% in assay [18]. Moreover, the results for the inhibition in [19] and in assay [20] were 3.92% and 1.59%, respectively.

`Cc1cc(O)cc(C)c1/C=C/c1cncc(C(=O)OC(C)(C)C)c1`: the inhibition was 2.98% in [1]; 13.7% in assay [2]; 57.2% in assay [3]; 13.6% in assay [4]; 53.4% in [5]; 1.26% in assay [6]. In addition, the inhibition came to 2.87% in [7]; 4.92% in assay [8]; 5.5% in assay [9]; 3.21% in assay [10]; 3.99% in assay [11]; 9.43% in assay [12]. In addition, the inhibition in assay [13] amounted to 42.6%; in assay [14], 5.23%; in assay [15] it was 14.7%; in assay [16], 4.63%; in assay [17], 5.73%; in assay [18], 14.4%. For the same compound, the inhibition came to 51% in [19] and 9.17% in assay [20].

On to `CC1=C(C(=O)Nc2ccc3[nH]nc(C)c3c2)C(c2ccc(C(F)(F)F)cc2)CC(=O)N1` (stereo not given), for which the inhibition in [1] stood at 3.55%; in assay [2] it was 4.49%; in [3] it was 6.25%; in assay [4] it was 1.98%; in assay [5], 3.89%; in assay [6], 2.17%. Also, the inhibition in assay [7] was found to be 5.55%; in [8], 1.4%; in assay [9], 17.3%; in [10], 5.25%; in assay [11], 23.7%; in [12], 7.08%. Moreover, the inhibition in assay [13] is 19.3%; in [14], 2.09%; in assay [15], 6.76%; in [16], 2.02%; in [17], 1.41%; in [18], -0.51%. In addition, the inhibition in [19] was 8.12%; in assay [20], 8.62%.

On to `CCS(=O)(=O)c1ccc(OC)c(Nc2ncc(-c3cccc(F)c3)o2)c1`, for which the inhibition in assay [1] was found to be 6.89%; in [2], 32.5%; in assay [3], 78.7%; in assay [4], 26.3%; in assay [5] it was 75.4%; in assay [6], 2.9%. The inhibition in assay [7] is 9.7%; in [8], 6.73%; in assay [9], 5.27%; in [10] it was 3.58%; in assay [11], 16.3%; in assay [12], 21.1%. Moreover, the inhibition came out at 70.7% in assay [13]; 11.3% in [14]; 41.5% in [15]; 5.36% in assay [16]; 17.3% in [17]; 21.4% in [18]. The figures for the inhibition in assay [19] and in assay [20] were 68.7% and 35.7%, respectively.
